Results on five compounds are retold here after PubChem BioAssay.

Results filed as inconclusive are left out. Active and inactive are the calls of the source.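 How the source made its calls, unless noted: active means inhibition over a set limit, the all-compound mean plus 3 SD, in both replicate runs; inconclusive means over that limit in just one replicate run; inactive means at or under that limit in both runs.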

Assay [1] is described as follows: reducers of endogenous Her2 protein level, primary screen, SKBR3 breast tumor cells, AlphaScreen, ATP viability (AID 461;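 active means Her2 level under about 52% in both replicate screens, with viability over 70% of control, limit read from the data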;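 on Her2 level: lower value means less Her2 protein in the cells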;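 on viability: percent of carrier control wells set as 100% viability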). As to conditions: 18-24 h, measured here: SKBR3 viability, ATP luminescence, at 10 µM.
Assay [2] addresses Receptor tyrosine-protein kinase erbB-2 (Homo sapiens) (UniProt P04626). Described as above. The settings on record: 18-24 h, at 10 µM, stronger effect = lower value.
Assay [3] is described as follows: SK-BR-3 cell growth inhibitors, pilot screen, 24 h, human (AID 572;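 active means viability at or below 10% of carrier control in both of two separate runs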;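 further: compound exposure lasted between 18 and 24 h rather than exactly 24 h; 100% = carrier-treated control wells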). As to conditions: SK-BR-3 viability, CellTiter-Glo luminescence, at 10 µM, stronger effect = lower value. A general note: In ATP-based viability assays light output follows the ATP content of the culture.
Assay [4] can be described thus: HUVEC growth inhibition – cell-based, human, primary screen (AID 575;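 active means viability at or below 30% in both replicate assays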;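 further: 100% = median of untreated cell wells with 0.1% DMSO on each plate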). The settings on record: HUVEC proliferation, CellTiter-Glo luminescence, 72 h; at 10 µM; stronger effect = lower value.
A short description of assay [5]: growth inhibitors of H69AR lung tumor, primary screen, human, duplicate replicates (AID 580;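 active means viability at or under a set limit in both replicates, limit being median viability minus 3 SD, cut at about 48% in these data, passing the limit was not always enough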;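 further: 100% = mean luminescence of untreated wells and 0% = no signal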). The settings on record: H69AR lung tumor cells viability, ATP luminescence, 72 h; at 10 µM; stronger effect = lower value.
The nature of assay [6]: reversal of MRP1-mediated doxorubicin resistance, pilot screen, H69AR cells, doxorubicin co-treatment (AID 601;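 active means viability loss from added drug above about 55%, and viability with drug at most 40%, in both replicates, limit read from the data, passing the limit was not always enough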). The settings on record: CellTiter-Glo, 72 h, at 10 µM; for differential viability (reversal): stronger effect = higher value.
A short description of assay [7]: 384-well plate pilot, post-Golgi transport modulator project, inhibition of yeast transport mutant growth (AID 636; in the data active means inhibition above about 31%). As to conditions: absorbance 615 nm, about 18 h, stronger effect = higher value.
Assay [8] in a line: growth suppression of yeast trafficking mutant, preliminary HTS, modulators of trafficking downstream of Golgi apparatus project, 1536-format plate, OD 615 nm (AID 637; in the data active means inhibition above about 30%). As to conditions: yeast transport mutant growth, absorbance 615 nm, 18 h; stronger effect = higher value.
Assay [9] in a line: OD615 S. cerevisiae growth inhibition, permissive medium, pilot counter-assay, permissive growth control for S. cerevisiae lifespan shortening project (AID 705;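 active means growth inhibition above 25% in both replicates, a cutoff set 3 SD above the mean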). As to conditions: OD615, 24 h, at 10 µM, stronger effect = higher value.
Assay [10] in a line: Restrictive medium S. cerevisiae growth inhibition, OD615, pilot screen of yeast lifespan reduction project, restrictive growth control (AID 706;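 active means growth inhibition above a set limit, 3 SD over mean compound inhibition, in both replicates, cut at about 43% in these data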;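 further: modified DeaD lifespan yeast strain shifted to restrictive glucose medium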). The settings on record: OD615, 48 h, at 10 µM, stronger effect = higher value.
A short description of assay [11]: viability gain of MRP-1-high H69AR cells under doxorubicin, pilot screen, MRP-1 activator project, CellTiter-Glo, duplicate (AID 807;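 active means viability increase at or above a cutoff of the median across tested compounds plus 3 SD, cut at about 8.5% in these data, passing the limit was not always enough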;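 further: compound pretreatment 18-22 h then 72 h combined with doxorubicin; 0% = doxorubicin alone and 100% = vehicle without doxorubicin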). As to conditions: H69AR viability with doxorubicin, CellTiter-Glo luminescence; at 10 µM; stronger effect = higher value.
A short description of assay [12]: growth suppression of beta-catenin knockout HCT116, pilot screen, human colon tumor cells (AID 823;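 active means cell viability at or below a set limit in both duplicate runs, the limit being the all-compound median minus 4 SD, cut at about 23% in these data, passing the limit was not always enough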;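 further: 0% = wells killed by 20 µM Hyamine and 100% = untreated DMSO cell wells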). The settings on record: CellTiter-Glo, 60 h, at 10 µM, stronger effect = lower value.
The nature of assay [13]: growth suppression of PTEN-deleted HCT116, pilot screen, cell-based, HCT116 clonal line, CellTiter-Glo (AID 824;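 active means viability at or below 27.92% in each of two runs, the all-compound median minus 4 SD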;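 further: 0% = 20 µM Hyamine control and 100% = vehicle cell control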). As to conditions: 60 h, at 10 µM, stronger effect = lower value.
Assay [14] in a line: inhibitors of the yeast RAM network, pilot screen, dse1pr::URA3 reporter, 5-FOA selection (AID 869).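 Further: 0% = DMSO wells with no growth and 100% = 10 µM 1-NA-PP1 with full growth; RAM network block rescues cells from 5-FOA so hits raise OD615 growth.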 As to conditions: S. cerevisiae dse1pr::URA3 5-FOA growth, OD615, 2 d; at 10 µM; stronger effect = higher value; strain carries analog-sensitive mutant Cbk1 kinase.
Assay [15] is described as follows: RAM signaling pathway blockade in yeast – S. cerevisiae, Pdr1DBD-CYC8 efflux-inhibited sensitized strain, primary screen (AID 1298;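 active means RAM network inhibition above 8.4% in each of two replicates, 3 SD over the compound average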;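 further: 0% = DMSO untreated cells without growth and 100% = 10 µM 1-NA-PP1 full growth; higher means more yeast growth rescued from 5-FOA killing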). As to conditions: S. cerevisiae cbk1-as DSE1-URA3 strain, 5-FOA growth OD615, 2 d; at 50 µM; stronger effect = higher value.
Where [16] appears, read: H69AR cells + 2 uM doxorubicin, measured here: viability with 2 uM doxorubicin, stronger effect = lower value.
[17] abbreviates: H69AR cells, compound alone cytotoxicity.

Chain of Receptor tyrosine-protein kinase erbB-2 (Homo sapiens) (P04626 whole entry, looked up): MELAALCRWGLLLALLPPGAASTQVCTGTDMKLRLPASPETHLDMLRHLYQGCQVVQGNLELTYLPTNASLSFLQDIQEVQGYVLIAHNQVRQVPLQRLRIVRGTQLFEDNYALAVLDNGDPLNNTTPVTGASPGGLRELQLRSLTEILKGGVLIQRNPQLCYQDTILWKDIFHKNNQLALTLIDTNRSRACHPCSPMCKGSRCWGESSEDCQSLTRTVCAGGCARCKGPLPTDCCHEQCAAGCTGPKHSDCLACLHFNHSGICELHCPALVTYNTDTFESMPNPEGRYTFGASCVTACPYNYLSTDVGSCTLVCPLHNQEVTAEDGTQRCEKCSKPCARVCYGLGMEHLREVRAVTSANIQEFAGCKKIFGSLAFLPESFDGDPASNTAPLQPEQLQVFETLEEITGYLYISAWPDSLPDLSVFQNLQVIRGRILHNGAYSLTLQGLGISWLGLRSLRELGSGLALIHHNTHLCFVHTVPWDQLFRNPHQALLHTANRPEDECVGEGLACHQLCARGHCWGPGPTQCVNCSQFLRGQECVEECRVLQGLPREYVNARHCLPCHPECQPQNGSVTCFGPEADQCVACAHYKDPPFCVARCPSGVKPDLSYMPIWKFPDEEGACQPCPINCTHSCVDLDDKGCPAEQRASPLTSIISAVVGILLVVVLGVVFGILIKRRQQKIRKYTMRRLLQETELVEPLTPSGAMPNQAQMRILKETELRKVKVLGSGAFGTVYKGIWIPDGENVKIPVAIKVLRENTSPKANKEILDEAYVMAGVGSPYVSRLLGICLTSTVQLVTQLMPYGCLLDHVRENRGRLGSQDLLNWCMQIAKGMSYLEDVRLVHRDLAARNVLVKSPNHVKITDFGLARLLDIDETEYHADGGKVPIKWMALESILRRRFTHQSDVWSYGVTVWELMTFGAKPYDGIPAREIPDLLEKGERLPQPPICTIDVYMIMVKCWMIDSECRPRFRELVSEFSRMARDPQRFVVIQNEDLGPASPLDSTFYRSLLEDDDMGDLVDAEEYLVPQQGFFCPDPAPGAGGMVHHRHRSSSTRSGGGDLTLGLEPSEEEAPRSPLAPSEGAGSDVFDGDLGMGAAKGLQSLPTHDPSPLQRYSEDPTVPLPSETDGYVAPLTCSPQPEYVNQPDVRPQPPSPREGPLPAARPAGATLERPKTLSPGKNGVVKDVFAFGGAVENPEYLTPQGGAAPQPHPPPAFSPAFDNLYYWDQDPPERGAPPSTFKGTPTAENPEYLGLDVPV

With `c1ccc(Cn2nnc3c(N4CCCCCC4)ncnc32)cc1`, the viability – broadly, a read-out of living cells in per cent, often relative to untreated cells – in assay [1] is 94%; in assay [3], 94% (inactive); in assay [4], 57.5% (inactive); in assay [5], 69.9% (inactive); in [6] (setting [16]) it was 83.8%; in [6] (setting [17]), 69.9%. In addition, the viability was 40% (inactive) in assay [12] and 33.6% (inactive) in assay [13]. In addition, the Her2 level in assay [2] is 88% (inactive). Besides, the differential viability (reversal) in assay [6] (H69AR cells + 2 uM doxorubicin) was -13.9% (inactive). The inhibition (as a rule, the change of the read-out against control, counted positive when it falls) in assay [7] was -5.87% (inactive); in assay [8], 2.83% (inactive); in assay [14], 0.74% (inactive). Further, the growth inhibition in assay [9] was -13% (inactive); in assay [10], -8.65% (inactive). Also, the viability increase in [11] was -0.65% (inactive). In addition, the RAM network inhibition in assay [15] is 5.41% (inactive).

Turning to `O=C(c1ccco1)N1CCN(C(=O)C2CC(c3ccc(F)cc3)=NO2)CC1` (stereo not given), the viability is 88% in assay [1]; 88% (inactive) in assay [3]; 94.1% (inactive) in [4]; 88.5% (inactive) in assay [5]; 87.8% in assay [6] (setting [16]); 88.5% in assay [6] (setting [17]). In addition, the viability is 106% (inactive) in assay [12] and 105% (inactive) in [13]. For the same compound, the Her2 level in [2] was 112% (inactive). Moreover, the differential viability (reversal) in [6] (H69AR cells + 2 uM doxorubicin) was 0.74% (inactive). Also, the inhibition was -1.15% (inactive) in [7], -4.17% (inactive) in [8] and 0.47% (inactive) in assay [14]. For the same compound, the growth inhibition was -1.38% (inactive) in [9] and 22% (inactive) in assay [10]. The viability increase in assay [11] was -1.41% (inactive). Further, the RAM network inhibition in assay [15] is 5.01% (inactive).

Take `CCOC(=O)c1cccc(NC2c3ccccc3C(=O)N2Cc2ccco2)c1` (stereo not given): the viability is 98.5% in [1]; 98.5% (inactive) in assay [3]; 76.2% (inactive) in assay [4]; 82.1% (inactive) in [5]; 88.4% in assay [6] (setting [16]); 82.1% in assay [6] (setting [17]). Besides, the viability in assay [12] was 64.7% (inactive); in assay [13], 74.6% (inactive). Further, the Her2 level in assay [2] is 98% (inactive). Further, the differential viability (reversal) in assay [6] (H69AR cells + 2 uM doxorubicin) was -6.29% (inactive). Besides, the figures for the inhibition in assay [7], in [8] and in [14] were -3.6% (inactive), -0.83% (inactive) and 2.4% (inactive), respectively. Also, the growth inhibition in assay [9] was 2.55% (inactive); in [10] it was 1.38% (inactive). In addition, in assay [11], the viability increase is -5.15% (inactive). For the same compound, the RAM network inhibition in [15] is 8.31% (inactive).

In the case of `CCOc1ccc2nc(N3CCC(C(=O)N4CCN(C5CCCCC5)CC4)CC3)sc2c1`, the viability is 83% in assay [1]; 83% (inactive) in assay [3]; 98.6% (inactive) in assay [4]; 95.7% (inactive) in [5]; 87.2% in [6] (setting [16]); 95.7% in [6] (setting [17]). Moreover, the viability is 55.6% (inactive) in assay [12] and 70.3% (inactive) in assay [13]. The Her2 level in assay [2] is 83.5% (inactive). For the same compound, in [6] (H69AR cells + 2 uM doxorubicin), the differential viability (reversal) is 8.46% (inactive). The inhibition was -1.33% (inactive) in assay [7], -4.1% (inactive) in [8] and 1.22% (inactive) in [14]. Moreover, the growth inhibition in assay [9] is -0.545% (inactive); in assay [10] it was 8.85% (inactive). Besides, in [11], the viability increase was -3.43% (inactive). Moreover, in assay [15], the RAM network inhibition is 0.6% (inactive).

Take `CCCCCn1c(=O)[nH]c2cc(C(=O)NCCCN3CCCCC3)ccc2c1=O`: the viability was 76% in assay [1]; 76% (inactive) in [3]; 86.5% (inactive) in assay [4]; 88.7% (inactive) in assay [5]; 82% in assay [6] (setting [16]); 88.7% in [6] (setting [17]). For the same compound, the viability in assay [12] is 75.1% (inactive); in assay [13], 77.5% (inactive). Moreover, the Her2 level in assay [2] is 74.5% (inactive). Besides, the differential viability (reversal) in assay [6] (H69AR cells + 2 uM doxorubicin) was 6.66% (inactive). Moreover, the inhibition in [7] is -6.76% (inactive); in assay [8] it was 5.33% (inactive); in [14], -0.475% (inactive). Further, the growth inhibition is -6.6% (inactive) in assay [9] and 6.35% (inactive) in [10]. Besides, in assay [11], the viability increase was -2.74% (inactive). In addition, in assay [15], the RAM network inhibition was 0.41% (inactive).
